Inconclusive results are not listed. Activity calls are given as the source filed them. Calls follow the shape of the dose curve; as a rule, active = well fitted curve in the direction sought with a large enough effect; inconclusive = small, poorly fitted or top-dose-only effect, or another doubt; inactive = no such curve, though single readings can be large; an effect the other way counts as inactive or inconclusive.
Legend:
[1] = MultiTox-Fluor Cytotoxicity Assay - LYMP1-001 - Dead Cells (AID 946)
Outline: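 Cytotoxicity as increased dead-cell protease fluorescence (bis-AAF-R110, 485/520 nm), read 60 min after MultiTox-Fluor reagent. Human lymphoblastoid line exposed 16 h; Hill-fitted AC50, with DMSO as 0% and 15 uM tetraoctylammonium bromide as 100%.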

[2] = MultiTox-Fluor Cytotoxicity Assay - LYMP1-001 - Live Cells (AID 947)
[3] = Cell Viability - LYMP1-002 - Assay at 16 hr (AID 948)
Outline: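 LYMP1-002 human lymphoblastoid cells, 2500/well; 5 hr 37 C; cpd 16 hr 37 C; CellTiter-Glo 30 min RT; luminescence (ATP). Concentration-response, Hill-fit AC50. Pos ctrl tetraoctylammonium bromide.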

[4] = MultiTox-Fluor Cytotoxicity Assay - LYMP1-002 - Live Cells (AID 955);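 also: cells exposed to compound for 16 hours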
Outline: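 LYMP1-002 lymphoblastoid cells; 2500 cells/well; 16 hr compound exposure, 37 C; MultiTox-Fluor reagent 60 min RT; live-cell fluorescence Ex/Em=405/510; qHTS concentration-response, Hill-equation AC50; tetraoctylammonium bromide positive control.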

[5] = MultiTox-Fluor Cytotoxicity Assay - LYMP1-002 - Dead Cells (AID 960); also: nearly all actives have a fitted effect of over 60% in size
Outline: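 Readout: fluorescence at 485/520 from cell-impermeant bis-AAF-R110 cleaved by proteases leaking from damaged cells. LYMP1-002 lymphoblastoid line, 16 hr compound treatment at 37 C, concentration-response in qHTS format; Hill-equation AC50 values.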

[6] = MultiTox-Fluor Cytotoxicity Assay - LYMP1-003 - Dead Cells (AID 961); also: nearly all actives have a fitted effect of over 70% in size
Outline: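 Dead-cell protease release, detected as bis-AAF-R110 fluorescence at 485/520 nm, was measured in LYMP1-003 cells after 16 h compound treatment at 37 C. AC50 values came from Hill-modeled qHTS curves normalized to DMSO (0%) and 15 uM tetraoctylammonium bromide (100%).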

[7] = MultiTox-Fluor Cytotoxicity Assay - LYMP1-003 - Live Cells (AID 962);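 also: cells exposed to compound for 16 hours at 37 °C; cytotoxic hits lower the live-cell protease signal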
Outline: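 Readout: live-cell fluorescence (Ex/Em=405/510) from GF-AFC cleavage after 60 min MultiTox-Fluor reagent at room temperature. Lymphoblastoid LYMP1-003 cells, 16 hr compound treatment, 37 C. Concentration-response fitted to standard Hill equation for AC50.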

[8] = Cell Viability - LYMP1-003 - Assay at 24 hr (AID 963)
Outline: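 CellTiter-Glo luminescence (intracellular ATP) read after 24 hr, 37 C compound exposure of 2500 LYMP1-003 human lymphoblastoid cells/well in complete medium; qHTS concentration series; AC50 via standard Hill equation.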

[9] = Cell Viability - LYMP1-003 - Assay at 40 hr (AID 964); also: series mostly up to about 92 µM; nearly all actives have a fitted effect of over 60% in size
Outline: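 LYMP1-003 lymphoblastoid cells, 2500/well; 5 hr preincubation, 40 hr compound exposure, 37 C; CellTiter-Glo 30 min RT; luminescence; Hill-fit AC50. Positive control tetraoctylammonium bromide.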

[10] = Cell Viability - LYMP2-003 (AID 965);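 also: cells exposed to compounds for 24 h before reading; nearly all actives have a fitted effect of over 50% in size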
Outline: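 CellTiter-Glo luminescence (cellular ATP) after 24 h compound exposure at 37 C in complete medium; 2500 cells/well, 5 h settling beforehand. Concentration-response fitted to standard Hill equation for AC50. Tetraoctylammonium bromide served as positive control.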

[11] = Cell Viability - LYMP2-004 (AID 966); also: nearly all actives have a fitted effect of over 65% in size
Outline: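 Luminescent ATP read-out (CellTiter-Glo, 30 min RT) after 24 hr compound exposure at 37 C; 2500 lymphoblastoid cells/well, complete medium. Decrease in ATP = cytotoxicity; AC50 from standard Hill model.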

[12] = Cell Viability - LYMP2-009 (AID 968); also: series mostly up to about 92 µM; nearly all actives have a fitted effect of over 55% in size
[13] = Cell Viability - LYMP2-011 (AID 969);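 also: cells exposed to compound for 24 hours; nearly all actives have a fitted effect of over 60% in size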
Outline: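 Luminescent ATP read-out (CellTiter-Glo, 30 min RT) after 24 hr compound exposure at 37 C in human lymphoblastoid cells, 2500 cells/well. Decreasing ATP indicates cytotoxicity; AC50 from standard Hill fit.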

[14] = Cell Viability - LYMP2-015 (AID 971); also: nearly all actives have a fitted effect of over 55% in size
Outline: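 qHTS cytotoxicity: 2500 cells/well, 5 hr 37 C, compound 24 hr 37 C, CellTiter-Glo 30 min RT, luminescence. Loss of ATP = toxicity; AC50 via standard Hill fit.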

[15] = Cell Viability - LYMP2-017 (AID 972);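 also: series mostly up to about 92 µM; cells exposed to compound for 24 hours at 37 °C; nearly all actives have a fitted effect of over 55% in size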
Outline: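 Luminescent ATP read-out (CellTiter-Glo, 30 min RT) reports viable cell number. Cells: human lymphoblastoid line, 2500 per well, 5 hr preincubation, 24 hr compound exposure at 37 C. AC50 is derived from qHTS concentration-response data using the standard Hill model.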

[16] = Cell Viability - LYMP2-019 (AID 973); also: nearly all actives have a fitted effect of over 55% in size
Outline: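 qHTS, 1536-well; 2500 cells/well; 5 hr pre-incubation, 24 hr compound exposure, 37 C; CellTiter-Glo added, 30 min RT; luminescence read; AC50 via standard Hill equation.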

[17] = Cell Viability - LYMP2-021 (AID 974)
Outline: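 ATP luminescence (CellTiter-Glo, 30 min RT) after 24 h compound exposure at 37 C; 2500 human lymphoblastoid cells/well, 5 h settle beforehand. Cytotoxicity = concentration-dependent ATP drop, AC50 by Hill fit.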

[18] = Cell Viability - LYMP2-023 (AID 975)
Outline: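 CellTiter-Glo luminescence after 30 min at room temperature; decrease in intracellular ATP reflects toxicity. Cells: human lymphoblastoid line, 2500/well, 24 hr compound exposure at 37 C. AC50 fitted to standard Hill equation from concentration-response.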

[19] = Cell Viability - LYMP2-005 (AID 967); also: series mostly up to about 92 µM
Outline: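 Steps: seed 2500 LYMP2-005 cells/well, incubate 5 h at 37 C, add compound, incubate 24 h at 37 C, add CellTiter-Glo, wait 30 min at RT, read luminescence. Concentration-response data fitted to Hill equation for AC50.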

[20] = Cell Viability - LYMP2-013 (AID 970)
Outline: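 CellTiter-Glo luminescence (cellular ATP) read after 30 min at RT. Cells: human lymphoblastoid line, 2500/well, 24 hr compound exposure at 37 C. Tetraoctylammonium bromide positive control; AC50 via standard Hill fit of qHTS titrations.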

Measured: Potency

Cc1cccc(C(=O)O)c1
not listed: [19] | [20]
inactive: all other assays above

C=CCCCC
not listed: [20]
inactive: all other assays above

CCCCC(CC)CNCC(CC)CCCC (stereo unspecified)
not listed: [19] | [20]
inactive: all other assays above

CC(=O)C1(C)CC2=C(CCCC2(C)C)CC1C (stereo unspecified)
not listed: [11] | [18]
inactive: all other assays above

NS(=O)(=O)O
not listed: [12]
inactive: all other assays above

CNC(=O)N(c1ccccc1)c1ccccc1
not listed: [12]
inactive: all other assays above

CCOc1ccccc1N
not listed: [9] | [12]
inactive: all other assays above

OC(CCl)CCl
not listed: [10]
inactive: all other assays above

C1COC1
not listed: [10] | [13]
inactive: all other assays above

O=C(O)c1ccccc1C(=O)O
not listed: [9]
inactive: all other assays above

CC1CCC2CC1C2(C)C (stereo unspecified)
not listed: [11] | [19] | [20]
inactive: all other assays above

Nc1nc2ccccc2[nH]1
not listed: [10] | [19] | [20]
inactive: all other assays above

CC(=O)Nc1ccc(N)cc1
not listed: [9]
inactive: all other assays above

CN(C)CCCNCCCN
not listed: [11] | [12] | [19]
inactive: all other assays above

CC(=O)c1cc(C)oc1C
not listed: [9]
inactive: all other assays above

ClC/C=C/CCl
not listed: [11] | [16] | [20]
inactive: all other assays above
